The results in this text go back to publication PMC7862700, “An all-to-all approach to the identification of sequence-specific readers for epigenetic DNA modifications on cytosine”.

Holding throughout (test): DAPPL (digital affinity profiling via proximity ligation, sequencing); 10 mM Tris-HCl pH 7.5, 50 mM NaCl, 1 mM DTT, 4% glycerol, room temperature, 30 min; GST-TFs on glutathione beads, 16-mer random dsDNA library, 0.1% formaldehyde crosslink after washing; high values mean tight binding
One experiment concerns the target T1, FLI1 (Homo sapiens, UniProt Q01543 1-452).
T1 sequence: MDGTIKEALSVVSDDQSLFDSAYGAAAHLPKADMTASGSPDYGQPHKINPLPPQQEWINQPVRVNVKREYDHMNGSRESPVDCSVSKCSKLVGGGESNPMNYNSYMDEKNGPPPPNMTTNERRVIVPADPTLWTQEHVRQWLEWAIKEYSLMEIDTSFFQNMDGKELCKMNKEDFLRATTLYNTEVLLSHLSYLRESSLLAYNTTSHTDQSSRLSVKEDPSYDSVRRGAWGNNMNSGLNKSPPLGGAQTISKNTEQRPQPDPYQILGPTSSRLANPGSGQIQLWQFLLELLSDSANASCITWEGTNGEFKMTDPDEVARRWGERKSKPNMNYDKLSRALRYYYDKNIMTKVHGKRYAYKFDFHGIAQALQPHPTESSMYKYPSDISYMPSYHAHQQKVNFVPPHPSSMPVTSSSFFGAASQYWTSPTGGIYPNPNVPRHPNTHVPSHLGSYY
The note with it: protein: recombinant; tags: N-terminal GST; dsDNA, one strand shown. A digest of the protocol: (§1)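 A tag-only sample was pooled with DNA-barcoded human transcription factors that had been expressed in yeast as GST fusions and captured on glutathione beads. The pools were incubated for 30 min at room temperature with 200 nmole of a random double-stranded 16-mer DNA library in Tris/NaCl/DTT/glycerol buffer, then washed, crosslinked with 0.1% formaldehyde, proximity-ligated (BsaI/T4 ligase, 1 h, 37 °C), PCR-amplified and sequenced on an Illumina NextSeq500. Binding signal is each hexamer's read frequency for a factor divided by its frequency for the tag-only sample.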

Another experiment concerns the target T2, ELK1 (Homo sapiens, UniProt P19419 1-428).
T2 sequence: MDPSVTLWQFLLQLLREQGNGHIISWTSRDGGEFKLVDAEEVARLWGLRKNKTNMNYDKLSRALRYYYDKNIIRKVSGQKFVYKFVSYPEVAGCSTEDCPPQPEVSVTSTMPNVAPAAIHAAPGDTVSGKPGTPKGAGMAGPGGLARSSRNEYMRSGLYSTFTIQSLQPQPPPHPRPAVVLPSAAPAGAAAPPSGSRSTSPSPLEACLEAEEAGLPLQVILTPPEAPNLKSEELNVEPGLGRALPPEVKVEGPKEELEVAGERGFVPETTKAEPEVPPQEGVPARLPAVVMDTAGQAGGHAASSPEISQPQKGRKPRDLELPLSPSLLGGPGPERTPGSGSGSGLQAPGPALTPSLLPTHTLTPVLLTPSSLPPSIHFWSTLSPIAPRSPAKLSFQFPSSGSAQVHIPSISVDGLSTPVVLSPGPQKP
The note with it: protein: recombinant; tags: N-terminal GST; dsDNA, one strand shown. In outline:
as §1

The target in another experiment is T3, GABPA (Homo sapiens, UniProt Q06546 1-454).
T3 sequence: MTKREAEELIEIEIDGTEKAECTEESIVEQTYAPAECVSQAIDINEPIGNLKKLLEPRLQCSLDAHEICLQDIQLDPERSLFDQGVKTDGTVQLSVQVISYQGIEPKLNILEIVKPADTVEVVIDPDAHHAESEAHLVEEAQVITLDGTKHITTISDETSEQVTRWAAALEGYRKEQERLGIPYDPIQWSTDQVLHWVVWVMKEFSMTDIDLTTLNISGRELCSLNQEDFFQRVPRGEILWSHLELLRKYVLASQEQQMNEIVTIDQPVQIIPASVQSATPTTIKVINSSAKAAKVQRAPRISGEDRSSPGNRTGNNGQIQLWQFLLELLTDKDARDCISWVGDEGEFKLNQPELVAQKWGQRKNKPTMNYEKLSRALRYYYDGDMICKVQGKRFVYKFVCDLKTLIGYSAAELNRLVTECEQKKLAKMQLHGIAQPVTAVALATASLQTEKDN
Particulars: protein: recombinant; tags: N-terminal GST; dsDNA, one strand shown. A digest of the protocol:
as §1

The next experiment deals with T4, ERG (Homo sapiens, UniProt P11308 1-479).
T4 sequence: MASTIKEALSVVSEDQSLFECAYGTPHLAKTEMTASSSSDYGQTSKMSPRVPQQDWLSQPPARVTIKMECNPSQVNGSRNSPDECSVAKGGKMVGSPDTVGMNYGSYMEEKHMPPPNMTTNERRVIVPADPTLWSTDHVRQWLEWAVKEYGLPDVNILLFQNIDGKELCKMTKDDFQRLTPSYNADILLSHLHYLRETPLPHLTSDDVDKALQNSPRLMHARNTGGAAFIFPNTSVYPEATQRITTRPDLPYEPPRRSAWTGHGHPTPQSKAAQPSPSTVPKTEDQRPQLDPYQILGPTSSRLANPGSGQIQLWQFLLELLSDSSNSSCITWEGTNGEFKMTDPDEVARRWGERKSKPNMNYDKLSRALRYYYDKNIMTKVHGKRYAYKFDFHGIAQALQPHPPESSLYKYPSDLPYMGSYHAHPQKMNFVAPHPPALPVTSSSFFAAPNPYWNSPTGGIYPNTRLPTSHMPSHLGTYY
The note with it: protein: recombinant; tags: N-terminal GST; dsDNA, one strand shown. A digest of the protocol: as §1

The target of a further experiment is ELF1 (Homo sapiens, UniProt P32519 1-619). Particulars: protein: recombinant; tags: N-terminal GST; dsDNA, one strand shown. A digest of the protocol: as §1
The target in another experiment is T5, EHF (Homo sapiens, UniProt Q9NZC4 1-300).
T5 sequence: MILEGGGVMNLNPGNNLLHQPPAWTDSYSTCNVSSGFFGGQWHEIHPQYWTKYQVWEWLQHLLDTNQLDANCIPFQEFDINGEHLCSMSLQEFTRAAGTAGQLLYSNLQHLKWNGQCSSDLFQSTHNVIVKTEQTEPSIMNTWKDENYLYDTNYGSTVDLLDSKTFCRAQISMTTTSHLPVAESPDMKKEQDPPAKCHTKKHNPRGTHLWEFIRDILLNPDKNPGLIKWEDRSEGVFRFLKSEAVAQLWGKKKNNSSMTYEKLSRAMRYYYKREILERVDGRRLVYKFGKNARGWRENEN
The note with it: protein: recombinant; tags: N-terminal GST; dsDNA, one strand shown. In outline: as §1

Another experiment concerns the target SPI1 (Homo sapiens, UniProt P17947 1-270). Particulars: protein: recombinant; tags: N-terminal GST; dsDNA, one strand shown. In outline:
as §1

The target in the next experiment is SPIB (Homo sapiens, UniProt Q01892 1-262). Particulars: protein: recombinant; tags: N-terminal GST; dsDNA, one strand shown. A digest of the protocol:
as §1

In another experiment the target is T6, ELK3 (Homo sapiens, UniProt P41970 1-407).
T6 sequence: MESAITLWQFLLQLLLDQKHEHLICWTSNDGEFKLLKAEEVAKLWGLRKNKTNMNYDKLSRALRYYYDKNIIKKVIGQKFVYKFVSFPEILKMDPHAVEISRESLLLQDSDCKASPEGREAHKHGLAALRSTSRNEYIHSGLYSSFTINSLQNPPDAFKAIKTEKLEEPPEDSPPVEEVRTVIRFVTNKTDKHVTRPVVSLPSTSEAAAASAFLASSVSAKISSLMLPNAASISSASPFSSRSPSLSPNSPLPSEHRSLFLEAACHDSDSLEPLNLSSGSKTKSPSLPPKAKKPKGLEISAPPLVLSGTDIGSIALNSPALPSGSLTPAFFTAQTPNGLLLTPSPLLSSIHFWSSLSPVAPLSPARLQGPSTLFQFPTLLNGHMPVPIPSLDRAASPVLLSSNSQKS
The note with it: protein: recombinant; tags: N-terminal GST; dsDNA, one strand shown. In outline: as §1

The next experiment has as its target T7, FEV (Homo sapiens, UniProt Q99581 1-238).
T7 sequence: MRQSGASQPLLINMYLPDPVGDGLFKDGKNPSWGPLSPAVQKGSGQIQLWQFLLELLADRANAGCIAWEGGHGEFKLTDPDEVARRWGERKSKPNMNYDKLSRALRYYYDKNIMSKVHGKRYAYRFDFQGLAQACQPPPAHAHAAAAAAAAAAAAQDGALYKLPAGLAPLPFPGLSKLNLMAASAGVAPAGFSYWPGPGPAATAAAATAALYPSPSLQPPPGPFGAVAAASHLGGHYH
Particulars: protein: recombinant; tags: N-terminal GST; dsDNA, one strand shown. A digest of the protocol: as §1

In another experiment the target is ETV5 (Homo sapiens, UniProt P41161 1-510). Particulars: protein: recombinant; tags: N-terminal GST; dsDNA, one strand shown. A digest of the protocol:
as §1

In the next experiment the target is HSF1 (Homo sapiens, UniProt Q00613 1-529). The note with it: protein: recombinant; tags: N-terminal GST; chain copies: 3; dsDNA, one strand shown. A digest of the protocol:
as §1

A further experiment deals with T8, SPIC (Homo sapiens, UniProt Q8N5J4 1-248).
T8 sequence: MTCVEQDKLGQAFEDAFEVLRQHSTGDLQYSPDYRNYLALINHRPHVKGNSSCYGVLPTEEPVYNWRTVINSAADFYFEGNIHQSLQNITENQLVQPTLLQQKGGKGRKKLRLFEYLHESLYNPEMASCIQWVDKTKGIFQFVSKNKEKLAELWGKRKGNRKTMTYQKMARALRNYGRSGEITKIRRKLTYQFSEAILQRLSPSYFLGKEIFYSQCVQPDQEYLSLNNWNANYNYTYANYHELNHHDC
The note with it: protein: recombinant; tags: N-terminal GST; dsDNA, one strand shown. In outline: as §1

Another experiment has as its target ELF4 (Homo sapiens, UniProt Q99607 1-663). Particulars: protein: recombinant; tags: N-terminal GST; dsDNA, one strand shown. In outline: as §1
For a further experiment, the target named is T9, ELK4 (Homo sapiens, UniProt P28324-2 1-405).
T9 sequence: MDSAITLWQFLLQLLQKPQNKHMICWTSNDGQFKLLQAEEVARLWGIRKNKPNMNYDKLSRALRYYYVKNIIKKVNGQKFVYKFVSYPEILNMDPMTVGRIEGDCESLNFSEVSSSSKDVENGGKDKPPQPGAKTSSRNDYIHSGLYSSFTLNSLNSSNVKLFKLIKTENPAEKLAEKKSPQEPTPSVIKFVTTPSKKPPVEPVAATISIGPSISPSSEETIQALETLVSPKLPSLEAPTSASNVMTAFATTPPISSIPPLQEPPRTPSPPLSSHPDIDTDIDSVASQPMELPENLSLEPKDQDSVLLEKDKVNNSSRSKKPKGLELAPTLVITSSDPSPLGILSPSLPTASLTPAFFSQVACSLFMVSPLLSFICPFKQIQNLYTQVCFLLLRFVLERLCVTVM
The note with it: protein: recombinant; tags: N-terminal GST; dsDNA, one strand shown. A digest of the protocol:
as §1

For the next experiment, the target named is T10, ETV2 (Homo sapiens, UniProt O00321 1-342).
T10 sequence: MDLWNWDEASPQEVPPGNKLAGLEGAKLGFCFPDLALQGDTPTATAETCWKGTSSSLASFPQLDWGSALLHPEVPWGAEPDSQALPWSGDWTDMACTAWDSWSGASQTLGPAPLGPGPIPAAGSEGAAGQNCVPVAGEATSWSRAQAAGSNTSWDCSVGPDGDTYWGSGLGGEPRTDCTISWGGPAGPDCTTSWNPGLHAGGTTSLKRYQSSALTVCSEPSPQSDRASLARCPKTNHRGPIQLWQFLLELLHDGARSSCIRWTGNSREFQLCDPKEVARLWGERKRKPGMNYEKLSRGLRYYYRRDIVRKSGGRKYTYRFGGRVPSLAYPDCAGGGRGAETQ
The note with it: protein: recombinant; tags: N-terminal GST; dsDNA, one strand shown. A digest of the protocol: as §1

The next experiment addresses T11, ELF3 (Homo sapiens, UniProt P78545 1-371).
T11 sequence: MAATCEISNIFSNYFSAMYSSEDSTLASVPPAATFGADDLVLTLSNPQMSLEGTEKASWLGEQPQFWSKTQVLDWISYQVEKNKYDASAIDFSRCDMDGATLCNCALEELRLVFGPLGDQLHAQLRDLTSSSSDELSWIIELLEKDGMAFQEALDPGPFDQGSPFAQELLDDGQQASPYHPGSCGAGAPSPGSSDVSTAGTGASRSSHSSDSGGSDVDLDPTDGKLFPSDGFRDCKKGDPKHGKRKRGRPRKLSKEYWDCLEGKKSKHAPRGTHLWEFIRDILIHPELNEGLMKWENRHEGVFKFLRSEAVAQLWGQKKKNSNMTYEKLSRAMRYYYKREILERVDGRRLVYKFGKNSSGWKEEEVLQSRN
Particulars: protein: recombinant; tags: N-terminal GST; dsDNA, one strand shown. A digest of the protocol: as §1

A further experiment addresses CRX (Homo sapiens, UniProt O43186 1-299). Particulars: protein: recombinant; tags: N-terminal GST; dsDNA, one strand shown. A digest of the protocol: as §1
For a further experiment, the target named is ETV1 (Homo sapiens, UniProt P50549 1-477). The note with it: protein: recombinant; tags: N-terminal GST; dsDNA, one strand shown. In outline: as §1
Sequence of ETV1 (P50549 whole entry): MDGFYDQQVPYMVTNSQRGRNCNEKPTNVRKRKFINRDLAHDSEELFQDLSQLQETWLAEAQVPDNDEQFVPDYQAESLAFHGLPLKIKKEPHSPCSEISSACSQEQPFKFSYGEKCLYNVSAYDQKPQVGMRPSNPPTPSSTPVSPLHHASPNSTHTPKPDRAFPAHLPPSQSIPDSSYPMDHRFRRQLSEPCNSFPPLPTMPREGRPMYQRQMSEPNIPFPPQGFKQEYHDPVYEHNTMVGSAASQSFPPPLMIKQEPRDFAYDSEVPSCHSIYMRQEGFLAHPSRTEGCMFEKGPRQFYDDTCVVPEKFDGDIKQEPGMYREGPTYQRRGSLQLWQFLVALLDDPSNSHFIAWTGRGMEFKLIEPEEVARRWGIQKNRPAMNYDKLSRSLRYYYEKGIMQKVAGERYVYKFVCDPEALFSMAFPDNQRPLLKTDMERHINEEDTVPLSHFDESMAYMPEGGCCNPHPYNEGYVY

Sequence of ELF4 (Q99607 whole entry): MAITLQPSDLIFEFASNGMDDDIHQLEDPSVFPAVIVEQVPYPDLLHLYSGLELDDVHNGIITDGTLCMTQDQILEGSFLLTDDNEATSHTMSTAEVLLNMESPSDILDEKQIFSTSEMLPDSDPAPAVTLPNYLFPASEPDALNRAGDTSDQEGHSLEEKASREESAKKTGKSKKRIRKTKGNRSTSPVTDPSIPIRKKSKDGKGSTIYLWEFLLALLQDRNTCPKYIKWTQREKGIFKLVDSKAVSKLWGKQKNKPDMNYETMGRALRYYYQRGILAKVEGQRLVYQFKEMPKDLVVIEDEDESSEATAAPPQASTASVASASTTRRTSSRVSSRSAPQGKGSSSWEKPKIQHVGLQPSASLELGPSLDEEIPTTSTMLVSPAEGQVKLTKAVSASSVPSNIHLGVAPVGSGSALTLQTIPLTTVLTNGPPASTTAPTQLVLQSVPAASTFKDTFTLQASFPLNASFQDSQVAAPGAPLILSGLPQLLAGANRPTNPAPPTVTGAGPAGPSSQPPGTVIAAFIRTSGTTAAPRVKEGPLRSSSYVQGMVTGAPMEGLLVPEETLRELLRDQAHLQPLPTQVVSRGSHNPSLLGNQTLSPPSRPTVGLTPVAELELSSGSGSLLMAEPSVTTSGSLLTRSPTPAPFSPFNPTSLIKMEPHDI
Sequence of ETV5 (P41161 whole entry): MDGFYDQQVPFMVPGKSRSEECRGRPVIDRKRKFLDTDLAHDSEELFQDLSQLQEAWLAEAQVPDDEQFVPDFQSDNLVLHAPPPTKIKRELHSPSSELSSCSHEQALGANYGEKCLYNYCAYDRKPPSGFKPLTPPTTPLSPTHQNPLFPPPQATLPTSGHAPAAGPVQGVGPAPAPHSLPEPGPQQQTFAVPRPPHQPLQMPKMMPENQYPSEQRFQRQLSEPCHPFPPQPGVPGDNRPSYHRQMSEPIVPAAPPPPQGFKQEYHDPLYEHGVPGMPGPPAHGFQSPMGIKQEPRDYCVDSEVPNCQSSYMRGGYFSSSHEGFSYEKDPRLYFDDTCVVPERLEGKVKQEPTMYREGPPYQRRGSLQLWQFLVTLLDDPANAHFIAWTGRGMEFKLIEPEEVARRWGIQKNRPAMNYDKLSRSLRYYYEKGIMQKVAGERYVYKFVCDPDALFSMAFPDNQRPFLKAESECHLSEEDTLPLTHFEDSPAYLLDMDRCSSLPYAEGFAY
Sequence of HSF1 (Q00613 whole entry): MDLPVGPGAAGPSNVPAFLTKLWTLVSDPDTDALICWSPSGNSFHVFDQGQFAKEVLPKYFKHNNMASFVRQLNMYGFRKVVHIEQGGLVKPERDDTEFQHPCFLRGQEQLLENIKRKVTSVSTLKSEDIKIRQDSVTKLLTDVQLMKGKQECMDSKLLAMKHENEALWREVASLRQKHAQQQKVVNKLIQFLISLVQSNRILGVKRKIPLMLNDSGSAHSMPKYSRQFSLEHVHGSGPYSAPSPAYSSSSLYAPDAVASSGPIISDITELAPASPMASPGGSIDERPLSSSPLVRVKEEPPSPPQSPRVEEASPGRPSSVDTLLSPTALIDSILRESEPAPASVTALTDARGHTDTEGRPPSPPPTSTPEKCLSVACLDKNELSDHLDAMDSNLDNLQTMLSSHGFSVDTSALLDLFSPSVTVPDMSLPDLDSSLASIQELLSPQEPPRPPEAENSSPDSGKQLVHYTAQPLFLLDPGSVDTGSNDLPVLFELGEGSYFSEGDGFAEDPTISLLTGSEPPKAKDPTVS
Sequence of SPIB (Q01892 whole entry): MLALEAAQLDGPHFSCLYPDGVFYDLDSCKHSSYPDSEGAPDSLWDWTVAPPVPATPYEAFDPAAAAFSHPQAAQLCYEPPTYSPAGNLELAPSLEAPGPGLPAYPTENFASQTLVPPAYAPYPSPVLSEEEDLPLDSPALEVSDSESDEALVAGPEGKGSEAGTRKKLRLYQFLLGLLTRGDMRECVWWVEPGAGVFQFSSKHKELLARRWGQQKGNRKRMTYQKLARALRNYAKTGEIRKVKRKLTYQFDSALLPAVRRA
Sequence of CRX (O43186 whole entry): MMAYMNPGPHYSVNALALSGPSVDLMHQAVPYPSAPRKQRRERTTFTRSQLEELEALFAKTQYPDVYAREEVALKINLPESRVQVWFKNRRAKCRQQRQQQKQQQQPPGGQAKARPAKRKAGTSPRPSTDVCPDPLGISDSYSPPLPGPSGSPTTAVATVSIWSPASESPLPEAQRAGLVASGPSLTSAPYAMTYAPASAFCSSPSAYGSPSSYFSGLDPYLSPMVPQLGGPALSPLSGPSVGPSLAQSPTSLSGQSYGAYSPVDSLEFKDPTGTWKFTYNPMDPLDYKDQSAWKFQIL
Sequence of ELF1 (P32519 whole entry): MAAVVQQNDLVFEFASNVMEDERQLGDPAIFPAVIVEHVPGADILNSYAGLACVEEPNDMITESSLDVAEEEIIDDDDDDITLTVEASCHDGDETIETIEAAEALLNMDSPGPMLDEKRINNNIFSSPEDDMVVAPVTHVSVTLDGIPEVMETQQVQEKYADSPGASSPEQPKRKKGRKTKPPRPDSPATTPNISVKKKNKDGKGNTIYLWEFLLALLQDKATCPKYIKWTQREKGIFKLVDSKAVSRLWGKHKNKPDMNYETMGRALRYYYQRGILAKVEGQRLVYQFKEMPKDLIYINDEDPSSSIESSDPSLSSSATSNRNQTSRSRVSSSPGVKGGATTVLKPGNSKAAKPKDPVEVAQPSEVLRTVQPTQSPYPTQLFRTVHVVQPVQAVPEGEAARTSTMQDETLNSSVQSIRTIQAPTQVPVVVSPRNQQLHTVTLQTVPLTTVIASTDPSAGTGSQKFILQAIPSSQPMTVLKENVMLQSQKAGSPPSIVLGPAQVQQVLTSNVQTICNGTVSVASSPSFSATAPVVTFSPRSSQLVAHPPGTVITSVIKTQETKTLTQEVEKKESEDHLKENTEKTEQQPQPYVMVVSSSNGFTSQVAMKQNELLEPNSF

With CCCACT, the binding signal is 1.36 fold enrichment (6-mer frequency, TF over GST control) with FLI1; 1.45 fold enrichment (6-mer frequency, TF over GST control) with ELK1; 1.26 fold enrichment (6-mer frequency, TF over GST control) with GABPA; 1.35 fold enrichment (6-mer frequency, TF over GST control) with ERG; 1.38 fold enrichment (6-mer frequency, TF over GST control) in the experiment with ELF1; 1.46 fold enrichment (6-mer frequency, TF over GST control) with EHF. The binding signal is 1.39 fold enrichment (6-mer frequency, TF over GST control) with SPI1; 1.26 fold enrichment (6-mer frequency, TF over GST control) in the experiment with SPIB; 1.42 fold enrichment (6-mer frequency, TF over GST control) with ELK3; 1.5 fold enrichment (6-mer frequency, TF over GST control) with FEV; 1.33 fold enrichment (6-mer frequency, TF over GST control) with ETV5; 1.07 fold enrichment (6-mer frequency, TF over GST control) with HSF1. Further, the binding signal with SPIC was 1.27 fold enrichment (6-mer frequency, TF over GST control); in the experiment with ELF4, 1.43 fold enrichment (6-mer frequency, TF over GST control); in the experiment with ELK4 it was 1.24 fold enrichment (6-mer frequency, TF over GST control); with ETV2, 1.37 fold enrichment (6-mer frequency, TF over GST control); in the experiment with ELF3 it was 1.18 fold enrichment (6-mer frequency, TF over GST control); with CRX it was 1.14 fold enrichment (6-mer frequency, TF over GST control). The binding signal with ETV1 is 1.34 fold enrichment (6-mer frequency, TF over GST control).
